Drawing on PubChem BioAssay (NCI), this text covers growth inhibition for ten compounds.

The panel holds about 79,000 compounds, 15% with a hit somewhere; the sample as a whole holds those more often. Values without a mark were called inactive. The source made the active and inactive calls. No stated cut-off is given here; in the data, active means growth inhibition above about 70%; inactive means the rest.

A short description of experiment [1]: NCI Yeast Anticancer Drug Screen. Data for the rad50 strain (AID 155).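 Further: 0% = growth of vehicle-only cultures of the same strain.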 The note with it: S. cerevisiae rad50 strain growth inhibition, stronger effect = higher value. In a few lines: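 A DNA repair-deficient yeast mutant serves as the test organism; compound-induced growth inhibition is calculated against vehicle-treated cells.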
Experiment [2] in a line: NCI Yeast Anticancer Drug Screen. Data for the mec2-1 strain (AID 157). The settings on record: S. cerevisiae mec2-1 strain, stronger effect = higher value. In a few lines: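 Mutant yeast (mec2-1) grown with compound; growth inhibition relative to vehicle control reported.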
A short description of experiment [3]: NCI Yeast Anticancer Drug Screen. Data for the sgs1 mgt1 strain (AID 161).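 Further: 0% = growth of cultures given vehicle only.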 The note with it: S. cerevisiae sgs1 mgt1 strain, stronger effect = higher value. In a few lines: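 Percent growth inhibition was derived by comparing compound-exposed mutant yeast with vehicle-exposed cultures. The strain carries alterations in DNA damage repair.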
A short description of experiment [4]: NCI Yeast Anticancer Drug Screen. Data for the cln2 rad14 strain (AID 165).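 Further: 0% = growth equal to vehicle treated cultures.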 The settings on record: S. cerevisiae cln2 rad14 strain, stronger effect = higher value. In a few lines: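 Readout is yeast growth inhibition versus vehicle-treated controls, using a strain with cln2 and rad14 alterations exposed to compound.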
Experiment [5] is described as follows: NCI Yeast Anticancer Drug Screen. Data for the bub3 strain (AID 167). The note with it: S. cerevisiae bub3 mutant strain, stronger effect = higher value. In a few lines:
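Inhibition values come from growth of compound-treated mutant yeast normalised to vehicle-treated controls.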

Experiment [6] can be described thus: NCI Yeast Anticancer Drug Screen. Data for the mlh1 rad18 strain (AID 175). The note with it: S. cerevisiae mlh1 rad18 strain growth inhibition, stronger effect = higher value. The method, boiled down:
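Genetically defined yeast (DNA repair-deficient) exposed to compounds; growth inhibition determined relative to vehicle.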

[7] abbreviates: at 5.0 µM (retest, dose inferred, filed as 0.5).
The mark [8] stands for this setting: at 50.0 µM (retest, dose inferred, filed as 5.0).

For `Oc1c(I)cc(I)cc1I`, the growth inhibition in experiment [1] (setting [7]) was -6%; in experiment [1] (setting [8]) it was 91% (active); in experiment [1] (at 50.0 µM) it was 38%; in experiment [2] (setting [7]), -3%; in experiment [2] (setting [8]) it was 95% (active); in experiment [2] (at 50.0 µM), 43%. Moreover, the growth inhibition in experiment [3] (setting [7]) is -9%; in experiment [3] (setting [8]) it was 53%; in experiment [3] (at 50.0 µM), 7.7%; in experiment [4] (setting [7]) it was -4%; in experiment [4] (setting [8]), 94% (active); in experiment [4] (at 50.0 µM), -32.6%. For the same compound, the growth inhibition is -5% in experiment [5] (setting [7]), 82% (active) in experiment [5] (setting [8]) and 67.6% in experiment [5] (at 50.0 µM).

Regarding `CC1CCN(CCC(=O)CC(c2ccccc2)c2c(O)c3ccccc3oc2=O)CC1` (configuration not stated), the growth inhibition was 16% in experiment [1] (setting [7]); 16% in experiment [1] (setting [8]); 87.3% (active) in experiment [1] (at 50.0 µM); 10% in experiment [2] (setting [7]); 10% in experiment [2] (setting [8]); 83.8% (active) in experiment [2] (at 50.0 µM). The growth inhibition is 12% in experiment [3] (setting [7]); 12% in experiment [3] (setting [8]); 88% (active) in experiment [3] (at 50.0 µM); 2% in experiment [4] (setting [7]); 2% in experiment [4] (setting [8]); 89.8% (active) in experiment [4] (at 50.0 µM). Besides, the growth inhibition is 4% in experiment [5] (setting [7]); 4% in experiment [5] (setting [8]); 87.7% (active) in experiment [5] (at 50.0 µM); 18% in experiment [6] (setting [7]); 18% in experiment [6] (setting [8]); 88.3% (active) in experiment [6] (at 50.0 µM).

On to `Cc1ccc(S(=O)(=O)/N=[Se](\C)c2ccccc2)cc1` (configuration not stated), for which the growth inhibition in experiment [1] (setting [7]) is 16%; in experiment [1] (setting [8]), 94% (active); in experiment [1] (at 50.0 µM), 93.7% (active); in experiment [2] (setting [7]) it was 11%; in experiment [2] (setting [8]), 95% (active); in experiment [2] (at 50.0 µM) it was 68.5%. In addition, the growth inhibition was 18% in experiment [3] (setting [7]); 83% (active) in experiment [3] (setting [8]); 90.7% (active) in experiment [3] (at 50.0 µM); -1% in experiment [4] (setting [7]); 56% in experiment [4] (setting [8]); 60.9% in experiment [4] (at 50.0 µM). Also, the growth inhibition in experiment [5] (setting [7]) was 2%; in experiment [5] (setting [8]), 83% (active); in experiment [5] (at 50.0 µM) it was 80% (active); in experiment [6] (setting [7]) it was 13%; in experiment [6] (setting [8]), 91% (active); in experiment [6] (at 50.0 µM), 87.4% (active).

With `CS(=N)(=O)CCC(N)C(=O)O` (configuration not stated), the growth inhibition in experiment [1] (setting [7]) was -162%; in experiment [1] (setting [8]), -152%; in experiment [1] (at 50.0 µM), 11.4%; in experiment [2] (setting [7]) it was -50%; in experiment [2] (setting [8]), -48%; in experiment [2] (at 50.0 µM) it was 9.8%. Also, the growth inhibition was -65% in experiment [3] (setting [7]); -45% in experiment [3] (setting [8]); -3.9% in experiment [3] (at 50.0 µM); -69% in experiment [4] (setting [7]); -61% in experiment [4] (setting [8]); 18.7% in experiment [4] (at 50.0 µM). For the same compound, the growth inhibition in experiment [5] (setting [7]) was -73%; in experiment [5] (setting [8]), -78%; in experiment [5] (at 50.0 µM) it was 2.1%; in experiment [6] (setting [7]), -153%; in experiment [6] (setting [8]), -114%; in experiment [6] (at 50.0 µM) it was 14.6%.

`Oc1c(Cl)c(Cl)cc(Cl)c1Cc1c(Cl)cc(Cl)c(Cl)c1[O][Pb]([c]1ccccc1)([c]1ccccc1)[c]1ccccc1`: the growth inhibition in experiment [1] (setting [7]) was 99% (active); in experiment [1] (setting [8]), 87% (active); in experiment [1] (at 50.0 µM), 99.5% (active); in experiment [2] (setting [7]) it was 99% (active); in experiment [2] (setting [8]), 90% (active); in experiment [2] (at 50.0 µM), 99.5% (active). Also, the growth inhibition is 99% (active) in experiment [3] (setting [7]); 89% (active) in experiment [3] (setting [8]); 99.7% (active) in experiment [3] (at 50.0 µM); 99% (active) in experiment [4] (setting [7]); 87% (active) in experiment [4] (setting [8]); 99% (active) in experiment [4] (at 50.0 µM). In addition, the growth inhibition in experiment [5] (setting [7]) was 99% (active); in experiment [5] (setting [8]), 89% (active); in experiment [5] (at 50.0 µM), 99.3% (active); in experiment [6] (setting [7]), 99% (active); in experiment [6] (setting [8]), 87% (active); in experiment [6] (at 50.0 µM) it was 99.5% (active).

`COCCOCCOC(=O)CBr`: the growth inhibition was -2% in experiment [1] (setting [7]); 96% (active) in experiment [1] (setting [8]); 86.1% (active) in experiment [1] (at 50.0 µM); -7% in experiment [2] (setting [7]); 96% (active) in experiment [2] (setting [8]); 82.5% (active) in experiment [2] (at 50.0 µM). Also, the growth inhibition in experiment [3] (setting [7]) was 1%; in experiment [3] (setting [8]) it was 97% (active); in experiment [3] (at 50.0 µM), 88.7% (active); in experiment [4] (setting [7]), 1%; in experiment [4] (setting [8]) it was 68%; in experiment [4] (at 50.0 µM), 40.7%. Also, the growth inhibition in experiment [5] (setting [7]) is -3%; in experiment [5] (setting [8]) it was 94% (active); in experiment [5] (at 50.0 µM), 77.8% (active); in experiment [6] (setting [7]) it was -3%; in experiment [6] (setting [8]), 97% (active); in experiment [6] (at 50.0 µM) it was 92.2% (active).

In the case of `Nc1ccccc1O.O.O=C(O)C1[O][Sb][O]C1C(=O)O` (configuration not stated), the growth inhibition in experiment [1] (setting [7]) was 19%; in experiment [1] (setting [8]) it was 33%; in experiment [1] (at 50.0 µM), 55.5%; in experiment [2] (setting [7]), 26%; in experiment [2] (setting [8]), 23%; in experiment [2] (at 50.0 µM), 53.5%. For the same compound, the growth inhibition in experiment [3] (setting [7]) was 12%; in experiment [3] (setting [8]), 25%; in experiment [3] (at 50.0 µM), 27.2%; in experiment [4] (setting [7]), 10%; in experiment [4] (setting [8]), 20%; in experiment [4] (at 50.0 µM), 33.3%. In addition, the growth inhibition in experiment [5] (setting [7]) was 37%; in experiment [5] (setting [8]), 61%; in experiment [5] (at 50.0 µM) it was 82.4% (active); in experiment [6] (setting [7]), 37%; in experiment [6] (setting [8]), 55%; in experiment [6] (at 50.0 µM), 59.4%.

Take `C[SH+]c1ccccc1N=Cc1ccccn1.C[SH+]c1ccccc1N=Cc1ccccn1.[Ni+2].[O-][Cl+3]([O-])([O-])[O-]`: the growth inhibition in experiment [1] (setting [7]) was -3%; in experiment [1] (setting [8]), 11%; in experiment [1] (at 50.0 µM) it was 99% (active); in experiment [2] (setting [7]), -5%; in experiment [2] (setting [8]) it was 5%; in experiment [2] (at 50.0 µM) it was 97.2% (active). For the same compound, the growth inhibition is -1% in experiment [3] (setting [7]); 12% in experiment [3] (setting [8]); 99.5% (active) in experiment [3] (at 50.0 µM); 3% in experiment [4] (setting [7]); 7% in experiment [4] (setting [8]); 58.2% in experiment [4] (at 50.0 µM). In addition, the growth inhibition is -4% in experiment [5] (setting [7]); 2% in experiment [5] (setting [8]); 98.8% (active) in experiment [5] (at 50.0 µM); 1% in experiment [6] (setting [7]); 16% in experiment [6] (setting [8]); 98% (active) in experiment [6] (at 50.0 µM).

With `O=C(N/N=C/c1cc(Br)cc(Br)c1[O-])c1ccccc1O.O=C(N/N=C/c1cc(Br)cc(Br)c1[O-])c1ccccc1O.[Zn+2]`, the growth inhibition is 96% (active) in experiment [1] (setting [7]); 98% (active) in experiment [1] (setting [8]); 52.5% in experiment [1] (at 50.0 µM); 96% (active) in experiment [2] (setting [7]); 96% (active) in experiment [2] (setting [8]); 90.7% (active) in experiment [2] (at 50.0 µM). Further, the growth inhibition was 97% (active) in experiment [3] (setting [7]); 98% (active) in experiment [3] (setting [8]); 85.5% (active) in experiment [3] (at 50.0 µM); 94% (active) in experiment [4] (setting [7]); 96% (active) in experiment [4] (setting [8]); 64.5% in experiment [4] (at 50.0 µM). Also, the growth inhibition in experiment [5] (setting [7]) was 95% (active); in experiment [5] (setting [8]) it was 96% (active); in experiment [5] (at 50.0 µM) it was 88.1% (active); in experiment [6] (setting [7]), 95% (active); in experiment [6] (setting [8]), 97% (active); in experiment [6] (at 50.0 µM) it was 83.5% (active).

For `O=[N+]([O-])c1cc(-c2ccccc2)ccc1O`, the growth inhibition in experiment [1] (setting [7]) was -3%; in experiment [1] (setting [8]), 10%; in experiment [1] (at 50.0 µM), 98% (active); in experiment [2] (setting [7]), 5%; in experiment [2] (setting [8]), 12%; in experiment [2] (at 50.0 µM) it was 98.7% (active). In addition, the growth inhibition in experiment [3] (setting [7]) is -1%; in experiment [3] (setting [8]), 7%; in experiment [3] (at 50.0 µM), 97.4% (active); in experiment [4] (setting [7]) it was -3%; in experiment [4] (setting [8]), 2%; in experiment [4] (at 50.0 µM), 98% (active). In addition, the growth inhibition is 0% in experiment [5] (setting [7]); -2% in experiment [5] (setting [8]); 96.2% (active) in experiment [5] (at 50.0 µM); -1% in experiment [6] (setting [7]); 7% in experiment [6] (setting [8]); 98.8% (active) in experiment [6] (at 50.0 µM).
